Data on 28 sequences can be found in the supplement of paper PMC12645437, “Orthogonal IMiD-Degron Pairs Induce Selective Protein Degradation in Cells” (ACS Chemical Biology, 2025).

The full ranking holds about 8,300 sequences; the median of “log2 fold change of degron read counts, EGFP-low vs EGFP+ sorted cells (limma voom), compound-induced degradation” is about -1.1, and the highest 2% start at about 3.2. Many of the other results were omitted from the sample, so the highest values are more common in it than they were.

This assay has as its target T1, CRBN, Q96SW2.
T1 chain: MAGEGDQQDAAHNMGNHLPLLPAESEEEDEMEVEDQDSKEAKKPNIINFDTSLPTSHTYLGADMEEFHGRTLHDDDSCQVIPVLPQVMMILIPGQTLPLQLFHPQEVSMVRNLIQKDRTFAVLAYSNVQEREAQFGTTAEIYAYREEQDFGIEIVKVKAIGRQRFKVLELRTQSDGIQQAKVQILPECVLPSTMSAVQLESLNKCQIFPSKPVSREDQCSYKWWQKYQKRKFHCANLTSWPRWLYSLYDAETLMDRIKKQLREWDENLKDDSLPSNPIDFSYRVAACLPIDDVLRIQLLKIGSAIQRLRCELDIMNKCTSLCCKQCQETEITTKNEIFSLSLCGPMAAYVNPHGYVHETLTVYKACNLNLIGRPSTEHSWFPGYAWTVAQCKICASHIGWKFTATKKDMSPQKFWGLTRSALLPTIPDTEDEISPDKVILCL
As to the kind of experiment: log2 fold change of degron read counts, EGFP-low vs EGFP+ sorted cells (limma voom), compound-induced degradation; higher = more compound-induced degradation of the degron-EGFP fusion; degrons are variants of IKZF1/3 zinc finger 2; compound dose not given here. As to conditions: Jurkat, 18 h.

[1] abbreviates: compound: compound 19 (5-tert-butyl-thalidomide).
Where [2] appears, read: compound: compound 22 (5-morpholino-thalidomide).
Where [3] appears, read: compound: compound 33 (diphenyl IMiD analogue).
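Further: pooled lentiviral library of zinc finger degron-EGFP fusions in mCherry-positive Jurkat cells, FACS-sorted after compound exposure, with degron abundance counted by next-generation sequencing.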

Regarding FGCPVCGACFTQKGNLLRHIKL [46F_47G_49P_50V_52G_53A_54C_55F_67L_, Q9UKT9], the “log2 fold change of degron read counts” value reads like this: under setting [1], 3.88; under setting [2], 3.16; under setting [3], 2.81; (compound: thalidomide) 1.1.
For FHCDVCGACFTQKGNLLRHIKL [46F_47H_49D_50V_52G_53A_54C_55F_67L_, Q9UKT9] the same measures were 0.383, 0.3, -1.01 and -2.43.
For FFCPVCGACFTQKGNLLRHIKL [46F_47F_49P_50V_52G_53A_54C_55F_67L_, Q9UKT9], in that order: 3, 3.34, 2.16 and 1.3.
FVCPVCGACFTQKGNLLRHIKL [46F_47V_49P_50V_52G_53A_54C_55F_67L_, Q9UKT9]: the “log2 fold change of degron read counts” value was -0.46 under setting [1], 1.87 under setting [2], 2.08 under setting [3] and 2.53 (compound: thalidomide).
In the case of FFCDQCGAEFTQKGNLLRHIKL [46F_47F_49D_50Q_52G_53A_54E_55F_67L_, Q9UKT9], the “log2 fold change of degron read counts” value is -0.653 under setting [1], -1.5 under setting [2], -2.48 under setting [3] and -2.75 (compound: thalidomide).
With FACPVCGAFFTQKGNLLRHIKL [46F_47A_49P_50V_52G_53A_54F_55F_67L_, Q9UKT9], the “log2 fold change of degron read counts” value under setting [1] amounted to 1.92, the “log2 fold change of degron read counts” value under setting [2] is -0.0365, the “log2 fold change of degron read counts” value under setting [3] came out at 0.632 and the “log2 fold change of degron read counts” value (compound: thalidomide) was -0.719.
Take FECPICGHEFTQKGNLLRHIKL [46F_47E_49P_50I_52G_53H_54E_55F_67L_, Q9UKT9]: the “log2 fold change of degron read counts” value is, setting by setting: under setting [1], -3.46; under setting [2], -3.29; under setting [3], -1.58; (compound: thalidomide) -1.82.
For FLCEICGRRFTQKGNLLRHIKL [46F_47L_49E_50I_52G_53R_54R_55F_67L_, Q9UKT9], in that order: -1.65, -2.28, -1.89 and -0.0712.
For FLCNVCGASFTQKGNLLRHIKL [46F_47L_49N_50V_52G_53A_54S_55F_67L_, Q9UKT9] the same measures were -1.47, -1.87, -0.611 and -0.827.
As to FFCPICGHEFTQKGNLLRHIKL [46F_47F_49P_50I_52G_53H_54E_55F_67L_, Q9UKT9], the “log2 fold change of degron read counts” value reads like this: under setting [1], -1.46; under setting [2], -1.37; under setting [3], -1.31; (compound: thalidomide) -1.41.
For FMCNVCGAMFTQKGNLLRHIKL [46F_47M_49N_50V_52G_53A_54M_55F_67L_, Q9UKT9], in that order: -2.09, -2.13, 0.122 and -1.26.
For FTCNVCGALFTQKGNLLRHIKL [46F_47T_49N_50V_52G_53A_54L_55F_67L_, Q9UKT9] the same measures were -2.25, -1.98, -0.325 and -1.1.
For FKCDICGAGFTQKGNLLRHIKL [46F_47K_49D_50I_52G_53A_54G_55F_67L_, Q9UKT9] the same measures were 0.734, -1.83, -2.3 and -1.43.
In the case of FLCNICGAAFTQKGNLLRHIKL [46F_47L_49N_50I_52G_53A_54A_55F_67L_, Q9UKT9], the “log2 fold change of degron read counts” value reads like this: under setting [1], -0.363; under setting [2], -1.33; under setting [3], 0.248; (compound: thalidomide) 0.231.
As for FRCPICGRMFTQKGNLLRHIKL [46F_47R_49P_50I_52G_53R_54M_55F_67L_, Q9UKT9], the “log2 fold change of degron read counts” value under setting [1] is -1.98, the “log2 fold change of degron read counts” value under setting [2] is -1.28, the “log2 fold change of degron read counts” value under setting [3] is -0.201 and the “log2 fold change of degron read counts” value (compound: thalidomide) was 0.319.
For FHCNQCGHNFTQKGNLLRHIKL [46F_47H_49N_50Q_52G_53H_54N_55F_67L_, Q9UKT9], in that order: -2.43, -3.18, -2.46 and -2.52.
For FVCNICGAYFTQKGNLLRHIKL [46F_47V_49N_50I_52G_53A_54Y_55F_67L_, Q9UKT9] the same measures were -0.917, -0.227, 1.05 and 1.24.
For FSCEQCGAHFTQKGNLLRHIKL [46F_47S_49E_50Q_52G_53A_54H_55F_67L_, Q9UKT9], in that order: -1.34, -2.19, -1.26 and -1.95.
Consider FECPVCGACFTQKGNLLRHIKL [46F_47E_49P_50V_52G_53A_54C_55F_67L_, Q9UKT9], for which the “log2 fold change of degron read counts” value under setting [1] was 0.122, the “log2 fold change of degron read counts” value under setting [2] is -0.609, the “log2 fold change of degron read counts” value under setting [3] amounted to 2.52 and the “log2 fold change of degron read counts” value (compound: thalidomide) was 2.75.
For FICPVCGACFTQKGNLLRHIKL [46F_47I_49P_50V_52G_53A_54C_55F_67L_, Q9UKT9], in that order: -0.981, 2.06, 2.04 and 2.16.
Take FTCPVCGACFTQKGNLLRHIKL [46F_47T_49P_50V_52G_53A_54C_55F_67L_, Q9UKT9]: the “log2 fold change of degron read counts” value is, setting by setting: under setting [1], 0.948; under setting [2], 2.51; under setting [3], 2.73; (compound: thalidomide) 3.33.
For FYCDICGAHFTQKGNLLRHIKL [46F_47Y_49D_50I_52G_53A_54H_55F_67L_, Q9UKT9] the same measures were 2.51, 3.38, 0.931 and -1.03.
FWCDICGAHFTQKGNLLRHIKL [46F_47W_49D_50I_52G_53A_54H_55F_67L_, Q9UKT9]: the “log2 fold change of degron read counts” value was 2.34 under setting [1], 3.41 under setting [2], 0.744 under setting [3] and -0.669 (compound: thalidomide).
For FCCDICGAHFTQKGNLLRHIKL [46F_47C_49D_50I_52G_53A_54H_55F_67L_, Q9UKT9], in that order: 0.131, -0.464, -0.191 and -0.916.
For FQCDICGAHFTQKGNLLRHIKL [46F_47Q_49D_50I_52G_53A_54H_55F_67L_, Q9UKT9], in that order: -1.42, -0.152, -0.605 and 1.82.
For FECDICGAHFTQKGNLLRHIKL [46F_47E_49D_50I_52G_53A_54H_55F_67L_, Q9UKT9], in that order: -1.93, -3.04, -0.896 and -0.791.
Take FNCDICGAHFTQKGNLLRHIKL [46F_47N_49D_50I_52G_53A_54H_55F_67L_, Q9UKT9]: the “log2 fold change of degron read counts” value is, setting by setting: under setting [1], 0.871; under setting [2], -0.896; under setting [3], -1.51; (compound: thalidomide) -1.76.
For LCCNQCGFRCTQKGNLLRHIKL [46L_47C_49N_50Q_52G_53F_54R_55C_67L_, Q9UKT9], in that order: -1.39, -1.65, -1.27 and -1.01.
